The values that follow come from PubChem BioAssay.

Active and inactive are the calls of the source. Rule as the data show it, unless noted: active = nuclear beta-catenin stimulation mostly above about 4.2% (no sharp cut-off); inactive = mostly below about 10%. Starred links: 1 amine or outer side, 2 acyl side, 3 side chain; linkers in the order of their positions; H or OH if unused. Positions of bridges follow the written chain, without caps; N, C: chain ends. Non-standard residues stand in square brackets, D forms with d. Residues, ends and D or L forms follow the SMILES beside them. ξ: configuration not given here. *: point of attachment. ΔAla(3-NHCONH2) = NC(=O)NC=C(N)C(=O)O; X1 = NC1=NCCC(C(N[*:1])C(=O)[*:2])N1; ξβ3hOrn = NCCCC(N)CC(=O)*; Dap = NC[CH](N)C(=O)O

A short description of assay [1]: Wnt pathway potentiators raising nuclear beta-catenin – imaging, WNT3A-conditioned medium, mouse C2C12, NPC library, primary screen (AID 1117326). Also: reference of the scale not given here. As to conditions: stronger effect = higher value.
Assay [2] can be described thus: stimulators of insulin release from INS-1E, primary screen, cell-based, 5 mM glucose, NPC library (AID 1117329;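 active = compound raises insulin release from rat beta cells at 5 mM glucose, no numeric limit stated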; also: reference of the scale not given here). As to conditions: rat INS-1E insulin secretion, at 10 µM, stronger effect = higher value.
A short description of assay [3]: growth inhibition of GSK3B-pretreated HCT116 cells – cell-based, CellTiter-Glo, 0.2 to 20 µM (AID 1117336;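 active = compounds lowering colon cancer cell viability after pretreatment blocking the GSK3B kinase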). As to conditions: HCT116 viability after GSK3B inhibitor, at 20 µM, stronger effect = higher value. In general terms: ATP-based viability assays read luminescence as a measure of living cells.
Assay [4] is described as follows: inhibition of endothelial tube formation, primary screen, imaging, VEGF stimulated, CD31 staining, tube area, NPC library (AID 1117340;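 active = compound that reduces growth-factor-driven endothelial tube area in a mixed cell culture, no cutoff stated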). As to conditions: VEGF-stimulated ADSC/ECFC co-culture, at 10 µM, stronger effect = higher value.
Assay [5] is described as follows: GLP1 release stimulators, primary, NCI-H716, NPC library (AID 1117341;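 active = compound raises GLP1 secretion from the human gut endocrine cells, with no numeric limit stated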; also: reference of the scale not given here). As to conditions: NCI-H716 cells, at 10 µM, stronger effect = higher value.
Assay [6] is described as follows: HCT116 colon cancer cell growth inhibition, primary screen, CellTiter-Glo luminescence, NPC library (AID 1117342;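 active = compounds that lower survival of HCT116 colon cancer cells in the luminescence readout, no numeric limit stated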). As to conditions: at 20 µM (top of the series).
Assay [7] in a line: reduced SW480 viability measured with CellTiter-Glo, NPC library, primary (AID 1117343;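 active = compounds that lower viability of the colon cancer cells in the luminescence readout, with no numeric limit stated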). As to conditions: CellTiter-Glo luminescence; at 20 µM (top of the series).
Assay [8] in a line: NPC library primary testing for decreased DLD-1 cell viability via CellTiter-Glo (AID 1117346;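 active = compounds that lower survival of DLD-1 colon cancer cells in the luminescence readout, no cutoff given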). As to conditions: DLD-1 viability, CellTiter-Glo luminescence; at 20 µM (top of the series).

Consider `O=C(CCN1CCC(c2ccccc2)C1)c1ccc2c(c1)OCCO2` (stereo unspecified), for which the nuclear beta-catenin stimulation in assay [1] (at 10 µM) was 12.8% (inactive); in assay [1] (stimulation, at 2 µM) it was 0.5%. For the same molecule, the insulin secretion stimulation in assay [2] is 0% (inactive). In addition, the viability decrease in assay [3] was 11.6% (inactive). Further, the tube area decrease in assay [4] was 17% (active). For the same molecule, the GLP1 secretion stimulation in assay [5] is 1.4% (inactive). For the same molecule, the inhibition of viability in assay [6] was -10.2% (inactive). For the same molecule, the viability decrease (inhibition) is 158% (active) in assay [7] and 101% (active) in assay [8].
On to `COC(=O)CCC[N+](C)(C)C`, for which the nuclear beta-catenin stimulation in assay [1] (at 10 µM) was -0.8% (inactive); in assay [1] (stimulation, at 2 µM), 0.6%. In assay [2], the insulin secretion stimulation is -6.3% (inactive). In assay [3], the viability decrease is -4.8% (inactive). Besides, the tube area decrease in assay [4] was 6.6% (inactive). Moreover, the GLP1 secretion stimulation in assay [5] is -14% (inactive). Also, the inhibition of viability in assay [6] is 4.6% (inactive). For the same molecule, the values for the viability decrease (inhibition) in assay [7] and in assay [8] were 2.9% (active) and -12.1% (inactive), respectively.
Consider `CCO[C@@H]1O[C@H](C(COCc2ccccc2)OCc2ccccc2)[C@H](OCc2ccccc2)[C@H]1O` (stereo partly specified), for which the nuclear beta-catenin stimulation was -1.3% (inactive) in assay [1] (at 10 µM) and -1.2% in assay [1] (stimulation, at 2 µM). For the same molecule, the insulin secretion stimulation in assay [2] was 2.2% (inactive). Besides, the viability decrease in assay [3] is 15.1% (inactive). The tube area decrease in assay [4] is 28.6% (inactive). The GLP1 secretion stimulation in assay [5] was 6.9% (inactive). Also, the inhibition of viability in assay [6] is 81.6% (active). Also, the viability decrease (inhibition) is 63.5% (active) in assay [7] and 44.6% (active) in assay [8].
Regarding `COC(=O)c1cc(S(N)(=O)=O)ccc1OC`, the nuclear beta-catenin stimulation in assay [1] (at 10 µM) is 0.9% (inactive); in assay [1] (stimulation, at 2 µM) it was 1.4%. Also, the insulin secretion stimulation in assay [2] is -0.15% (inactive). In assay [3], the viability decrease is -6.1% (inactive). In assay [4], the tube area decrease is 1.6% (inactive). Besides, the GLP1 secretion stimulation in assay [5] was 0.1% (inactive). Besides, in assay [6], the inhibition of viability was -5.9% (inactive). Moreover, the viability decrease (inhibition) in assay [7] was -8.9% (inactive); in assay [8], -2.9% (inactive).
For `CC(C)NCCCC1(C(N)=O)c2ccccc2-c2ccccc21`, the nuclear beta-catenin stimulation in assay [1] (at 10 µM) is 3.9% (inactive); in assay [1] (stimulation, at 2 µM) it was 0.2%. Also, the insulin secretion stimulation in assay [2] was 0.2% (inactive). Further, the viability decrease in assay [3] was -48.2% (inactive). Besides, the tube area decrease in assay [4] was 24.7% (inactive). Moreover, in assay [5], the GLP1 secretion stimulation is -2.8% (inactive). The inhibition of viability in assay [6] is -11.9% (inactive). For the same molecule, the viability decrease (inhibition) in assay [7] is 1.7% (inactive); in assay [8], -17% (inactive).
With `CCCCCCCCOc1ccc(C(=O)c2ccccc2)c(O)c1`, the nuclear beta-catenin stimulation was 1% (inactive) in assay [1] (at 10 µM) and 0.6% in assay [1] (stimulation, at 2 µM). Further, in assay [2], the insulin secretion stimulation was -2.1% (inactive). In assay [3], the viability decrease is -6.85% (inactive). The tube area decrease in assay [4] was -7.2% (inactive). The GLP1 secretion stimulation in assay [5] is 0.4% (inactive). Further, the inhibition of viability in assay [6] was -7.5% (inactive). The viability decrease (inhibition) in assay [7] is -0.5% (inactive); in assay [8] it was 6.1% (inactive).
For the molecule `NC[C@@H]1O[C@H](O[C@H]2[C@H](O)[C@H](O[C@H]3[C@@H](O)[C@H](N)C[C@H](N)[C@H]3O[C@H]3O[C@H](CN)[C@H](O)[C@H](O)[C@H]3N)O[C@@H]2CO)[C@@H](N)[C@@H](O)[C@@H]1O`, the nuclear beta-catenin stimulation is -0.3% (inactive) in assay [1] (at 10 µM) and 0.4% in assay [1] (stimulation, at 2 µM). In addition, the insulin secretion stimulation in assay [2] is 3.2% (inactive). For the same molecule, in assay [3], the viability decrease was -8.9% (inactive). Further, in assay [4], the tube area decrease is -22.4% (inactive). For the same molecule, the GLP1 secretion stimulation in assay [5] was 63.5% (active). In addition, the inhibition of viability in assay [6] is 9% (inactive). The viability decrease (inhibition) in assay [7] was 31.1% (inactive); in assay [8], 5% (active).
Turning to `Nc1nc(N)c(-c2ccccc2)s1`, the nuclear beta-catenin stimulation was 0.4% (inactive) in assay [1] (at 10 µM) and 2.2% in assay [1] (stimulation, at 2 µM). Also, the insulin secretion stimulation in assay [2] was -2% (inactive). In assay [3], the viability decrease is -1.63% (inactive). In addition, in assay [4], the tube area decrease was 16.7% (inactive). For the same molecule, in assay [5], the GLP1 secretion stimulation is 2.1% (inactive). The inhibition of viability in assay [6] was 10.2% (inactive). The viability decrease (inhibition) is 48.5% (inactive) in assay [7] and 2.53% (inactive) in assay [8].
Consider `CC(C)Cc1ccc(C(C)C(=O)OCc2ccccn2)cc1` (stereo unspecified), for which the nuclear beta-catenin stimulation was -0.2% (inactive) in assay [1] (at 10 µM) and 1.5% in assay [1] (stimulation, at 2 µM). In addition, in assay [2], the insulin secretion stimulation was -0.3% (inactive). In addition, in assay [3], the viability decrease is -24% (inactive). Besides, the tube area decrease in assay [4] is -19.1% (inactive). For the same molecule, in assay [5], the GLP1 secretion stimulation was 0.1% (inactive). Besides, in assay [6], the inhibition of viability is 22.8% (inactive). Further, the viability decrease (inhibition) in assay [7] is 40.9% (inactive); in assay [8] it was 19.1% (inactive).
For `Nc1ccc(C(=O)OCC(O)CO)cc1` (stereo unspecified), the nuclear beta-catenin stimulation in assay [1] (at 10 µM) was 3.1% (inactive); in assay [1] (stimulation, at 2 µM), 3.7%. In addition, in assay [2], the insulin secretion stimulation is 0.6% (inactive). Moreover, the viability decrease in assay [3] was 0.9% (inactive). Besides, the tube area decrease in assay [4] is -15.4% (inactive). The GLP1 secretion stimulation in assay [5] was -0.9% (inactive). Further, the inhibition of viability in assay [6] was 6.7% (inactive). In addition, the viability decrease (inhibition) was -16.3% (inactive) in assay [7] and -3.4% (inactive) in assay [8].
For the molecule `NCCCC(N)CC(=O)NCC1NC(=O)C(CO)NC(=O)C(N)CNC(=O)C(C2CCN=C(N)N2)NC(=O)C(=CNC(N)=O)NC1=O` (stereo not drawn) (H-[Dap]S[Dap](ξβ3hOrn)[ΔAla(3-NHCONH2)][X1]; lactam 1-C; configuration not given here), the nuclear beta-catenin stimulation in assay [1] (at 10 µM) is 0.2% (inactive); in assay [1] (stimulation, at 2 µM), 1.8%. The insulin secretion stimulation in assay [2] was -0.9% (inactive). The viability decrease in assay [3] was 3.9% (inactive). Further, the tube area decrease in assay [4] is -1% (inactive). Moreover, the GLP1 secretion stimulation in assay [5] is -1.3% (inactive). The inhibition of viability in assay [6] is -22.2% (inactive). Moreover, the results for the viability decrease (inhibition) in assay [7] and in assay [8] were -3.4% (inactive) and -12% (inactive), respectively.
As for `CC(C=CC1=C(C)CCCC1(C)C)=CC=CC(C)=CC(=O)Oc1c(C)c(C)c2c(c1C)CC[C@@](C)(CCC[C@H](C)CCC[C@H](C)CCCC(C)C)O2`, the nuclear beta-catenin stimulation in assay [1] (at 10 µM) is 2.1% (inactive); in assay [1] (stimulation, at 2 µM) it was 2.2%. For the same molecule, the insulin secretion stimulation in assay [2] is 2.9% (inactive). For the same molecule, the viability decrease in assay [3] was 2.5% (inactive). Further, the tube area decrease in assay [4] was -4.2% (inactive). Also, the GLP1 secretion stimulation in assay [5] was 2.3% (inactive). Further, the inhibition of viability in assay [6] is 32.1% (inactive). In addition, the viability decrease (inhibition) in assay [7] was -36.9% (inactive); in assay [8], 4% (inactive).
Take `CC12C=CC(=O)C=C1CCC1C2C(O)CC2(C)C1CCC2(O)C(=O)COP(=O)(O)O` (stereo unspecified): the nuclear beta-catenin stimulation in assay [1] (at 10 µM) was 1.1% (inactive); in assay [1] (stimulation, at 2 µM), 0.6%. Further, the insulin secretion stimulation in assay [2] is 1.5% (inactive). Moreover, the viability decrease in assay [3] is -38.5% (inactive). Moreover, the tube area decrease in assay [4] was -3.4% (inactive). In addition, the GLP1 secretion stimulation in assay [5] was -2% (inactive). The inhibition of viability in assay [6] is 1.57% (inactive). Besides, the viability decrease (inhibition) in assay [7] was -2.1% (inactive); in assay [8], -14.4% (inactive).
For the molecule `O=C(O)[C@@H]1C(=CCO)O[C@@H]2CC(=O)N12`, the nuclear beta-catenin stimulation in assay [1] (at 10 µM) was 1.3% (inactive); in assay [1] (stimulation, at 2 µM), 0.6%. Further, in assay [2], the insulin secretion stimulation was 2.2% (inactive). Besides, the viability decrease in assay [3] is 16.4% (inactive). Further, the tube area decrease in assay [4] is 0.5% (inactive). Besides, in assay [5], the GLP1 secretion stimulation is -1.2% (inactive). The inhibition of viability in assay [6] was 18.5% (inactive). Besides, the results for the viability decrease (inhibition) in assay [7] and in assay [8] were 26% (inactive) and -7.7% (inactive), respectively.
